For 75 molecules, total cell number results are on record in the supplement of paper PMC6135742.

Structures are written as SMILES. Where a name gives a salt, the structure may show the parent alone. ± gives the standard deviation of the averaged measurements. In all, about 2,600 compounds were measured (“total cell number (DAPI+ nuclei) relative to DMSO vehicle control”: median about -1.4, lowest 2% from about -23 on). For the sample, the lowest values were picked, then their nearest neighbours and some compounds at random.

The experiment deals with jimpy (Plp1 jimpy) mouse iPSC-derived oligodendrocyte progenitor cells. Description: total cell number (DAPI+ nuclei) relative to DMSO vehicle control (SDs above negative control mean); higher = more surviving cells. As to conditions: 10 µM; 3 days. The procedure:
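Primary phenotypic screen of >3,000 bioactive compounds (Selleck L1700 and Sigma LO1280 libraries) at a single dose of 10 µM. Compounds were added to jimpy (Plp1 mutant) mouse iPSC-derived OPCs at the start of thyroid hormone-induced oligodendrocyte differentiation, one well per compound in 384-well plates. After 3 days cells were stained for MBP, Sox10 and DAPI and imaged with an Operetta system. MBP+ oligodendrocyte number and total cell number were expressed as the number of SDs above the mean of the DMSO negative control on the same plate (n=16 control wells per plate). Hits were defined as >=4 SD for oligodendrocytes and >=2 SD for total cells.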
As for `C[C@@H](Oc1cc(-c2cnn(C3CCNCC3)c2)cnc1N)c1c(Cl)ccc(F)c1Cl`, the total cell number is -27.1.

`C[C@H](Oc1cc(-c2cnn(C3CCNCC3)c2)cnc1N)c1c(Cl)ccc(F)c1Cl` [(S)-crizotinib]: the total cell number was -15.7. For `Fc1cc(-c2cccc3ncc(-c4cnn(C5CCNCC5)c4)nc23)cc(F)c1CN1CCOCC1`, the total cell number is -12.4. In the case of `C=CCc1cccc(/C=N/NC(=O)CN2CCN(Cc3ccccc3)CC2)c1O`, the total cell number was -9.01 ± 1.4. The molecule `O=C(Nc1ccc(S(=O)(=O)Nc2ccccc2Cl)c(Cl)c1)c1ccccn1` returned a total cell number of 0.173. `O=c1cc2c(=O)oc3cc(O)c(O)oc3c2c(O)c1O` [Galloflavin potassium]: the total cell number was -1.51. Regarding `Cc1[nH]c(/C=C2\C(=O)Nc3ccc(S(=O)(=O)N(C)c4cccc(Cl)c4)cc32)c(C)c1C(=O)N1CCN(C)CC1`, the total cell number was -26.7. `CN1CCN(C(=O)c2cc3cc(Cl)ccc3[nH]2)CC1`: the total cell number is -2.98. With `Cc1[nH]c(/C=C2\C(=O)Nc3ccc(S(=O)(=O)Cc4c(Cl)cccc4Cl)cc32)c(C)c1C(=O)N1CCC[C@@H]1CN1CCCC1` the figure was -27.2; with `CC(C)C[C@H](NC(=O)[C@H]1O[C@@H]1C(=O)O)C(=O)NCCCCN=C(N)N`, -3.4 ± 0.35; with `CN1[C@@H]2CC[C@H]1C[C@@H](OC(=O)C(O)c1ccccc1)C2` (mixture of isomers) [DL-Homatropine hydrobromide], 0.0407.

Turning to `Cc1nc(NC(=O)N2CCC[C@H]2C(N)=O)sc1-c1ccnc(C(C)(C)C(F)(F)F)c1`, the total cell number is -10.3. As for `COc1cc(C(O)C(=O)O)ccc1O` (racemic) [(±)-Vanillylmandelic acid], the total cell number was -0.443. In the case of `CC(=O)Nc1nc(C)c(-c2ccc(Cl)c(S(=O)(=O)NCCO)c2)s1`, the total cell number is -15.8. For the molecule `C[C@H](c1ccc(F)cc1CCCC(=O)O)N(c1cc(F)ccc1F)S(=O)(=O)c1ccc(Cl)cc1`, the total cell number was -4.06. In the case of `CCN(CC)CCCCCCCCOC(=O)c1cc(OC)c(OC)c(OC)c1` [TMB-8 hydrochloride], the total cell number stood at 2.1. Take `CCN(CC)CCCCNc1ncc2cc(-c3cc(OC)cc(OC)c3)c(NC(=O)NC(C)(C)C)nc2n1`: the total cell number is -24.8.

Turning to `COc1cc(OC)cc(-c2cc3cnc(N)nc3nc2NC(=O)NC(C)(C)C)c1`, the total cell number was -5.24. `C=C1CC[C@@H]2[C@](C)(CO)[C@H](O)CC[C@@]2(C)[C@@H]1C/C=C1/C(=O)OC[C@H]1O` [Andrographolide]: the total cell number was -9.57. On to `C=CC(=O)Nc1ccc2ncnc(Nc3cccc(Br)c3)c2c1`, for which the total cell number was -13.1. With `N[C@@H](Cc1ccc(F)cc1)C(=O)O` [p-Fluoro-L-phenylalanine] the figure was -1.39; with `Cc1ccc([N+](=O)[O-])cc1S(=O)(=O)N(C)/N=C/c1cnc2ccc(Br)cn12`, -25.8. Regarding `O=C(O)C1=CO[C@@H](O[C@@H]2O[C@H](CO)[C@@H](O)[C@H](O)[C@H]2O)[C@@H]2C(CO)=CC[C@H]12` [Geniposidic acid], the total cell number is -0.368. Regarding `COc1ccc(S(=O)(=O)Nc2nc(-c3cccc([N+](=O)[O-])c3)cs2)cc1OC`, the total cell number is -0.431. Turning to `O=C(c1cc(O)c(O)c([N+](=O)[O-])c1)c1ccccc1F`, the total cell number was determined as 0.768. In the case of `CC1(C)CCC(c2ccc(Cl)cc2)=C(CN2CCN(c3ccc(C(=O)NS(=O)(=O)c4ccc(N[C@H](CCN5CCOCC5)CSc5ccccc5)c(S(=O)(=O)C(F)(F)F)c4)cc3)CC2)C1` [ABT-263 (Navitoclax)], the total cell number is -16.7. As for `CC1(C)CCC(CN2CCN(c3ccc(C(=O)NS(=O)(=O)c4ccc(NCC5CCOCC5)c([N+](=O)[O-])c4)c(Oc4cnc5[nH]ccc5c4)c3)CC2)=C(c2ccc(Cl)cc2)C1`, the total cell number is -3.38. On to `CN(C)CC[C@H](CSc1ccccc1)Nc1ccc(S(=O)(=O)NC(=O)c2ccc(N3CCN(Cc4ccccc4-c4ccc(Cl)cc4)CC3)cc2)cc1[N+](=O)[O-]`, for which the total cell number was -23.1. As for `CCOC(=O)c1c(CSc2ccccc2)n(C)c2cc(Br)c(O)c(CN(C)C)c12` [Arbidol HCl], the total cell number is -4.97. For the molecule `COC(=O)C1=C(C)NC(C)=C(C(=O)OCCN2CCN(C(c3ccccc3)c3ccccc3)CC2)C1c1cccc([N+](=O)[O-])c1` (stereo not given) [Manidipine 2HCl], the total cell number was -11.4. With `COC(=O)C1=C(C)NC(C)=C(C(=O)OCCN2CCN(C(c3ccccc3)c3ccccc3)CC2)C1c1cccc([N+](=O)[O-])c1` (stereo not given) [Manidipine], the total cell number was -13. As for `C=CCN1CCc2cc(O)c(O)cc2C(c2ccccc2)C1` (racemic), the total cell number is -1.7.

For `C[C@@]1(C(=O)Nc2ccc(F)nc2)CCCN1c1nc(Nc2cc(C3CC3)n[nH]2)c2cccn2n1`, the total cell number is -24.7.

Consider `O=C(COc1cccc2c(=O)[nH]ccc12)c1ccccc1`, for which the total cell number is -0.123.

`CCc1ccc2c(-c3cccc(Cl)c3)nc(=O)n(CC)c2n1` displayed a total cell number of 0.722. With `CC(C)NC[C@@H](C(=O)N1CCN(c2ncnc3c2[C@H](C)C[C@H]3O)CC1)c1ccc(Cl)cc1` the figure was -8.76; with `COc1ccc(C2=N[C@@H](c3ccc(Cl)cc3)[C@@H](c3ccc(Cl)cc3)N2C(=O)N2CCNC(=O)C2)c(OC(C)C)c1` [Nutlin-3], -23.5. As to `C=C1C(=O)O[C@@H]2/C=C(\C)CC/C=C(\C)CC[C@@H]12` [Costunolide], the total cell number was -21. For `CN1CCN(c2ccc3nc(-c4c(N)c5c(F)cccc5[nH]c4=O)[nH]c3c2)CC1` [Dovitinib (TKI-258, CHIR-258)], the total cell number was -25.7. With `CN1CCN(c2ccc3nc(-c4c(N)c5c(F)cccc5[nH]c4=O)[nH]c3c2)CC1` [Dovitinib (TKI-258) Dilactic Acid], the total cell number was -12.1. Regarding `COc1cc(CCc2cc(NC(=O)c3ccc(N4CC(C)NC(C)C4)cc3)n[nH]2)cc(OC)c1` (stereo not given), the total cell number was -10.9.

As to `NC/C=C/C(=O)O` [(E)-4-amino-2-butenoic acid], the total cell number was -1.89. As to `CC(C)NCC(O)COc1cccc2ccccc12` (racemic) [(±)-Propranolol hydrochloride], the total cell number was -1.57. Consider `c1ccc(-c2[nH]ncc2-c2ccnc3ccccc23)nc1`, for which the total cell number was -2.66.

On to `OC[C@H]1O[C@H]([S-])[C@H](O)[C@@H](O)[C@@H]1O.[Au+]` [Aurothioglucose], for which the total cell number was -2.94. Consider `O=C(c1ccc(/C=C/c2n[nH]c3ccccc23)cc1)N1CCNCC1`, for which the total cell number is -13.2. For the molecule `COCC[n+]1c2c(n(Cc3cnccn3)c1C)C(=O)c1ccccc1C2=O` [YM155 (Sepantronium Bromide)], the total cell number was -27.7. `Cc1ccc2c(c1)C(=O)C1(O)CCN(c3ccccc3)C1=N2` (single isomer, unassigned; (-)) [(-)-Blebbistatin]: the total cell number is -14.8. In the case of `CN1CCN(CCOc2cc(OC3CCOCC3)c3c(Nc4c(Cl)ccc5c4OCO5)ncnc3c2)CC1` [Saracatinib (AZD0530)], the total cell number was -22.8. `CNC(=O)CN1CCC(Oc2cc3c(Nc4cccc(Cl)c4F)ncnc3cc2OC)CC1` [AZD8931 (Sapitinib)]: the total cell number is -10.1. Turning to `Cc1ccc(Sc2cncc3sc(C(N)=O)cc23)cc1`, the total cell number amounted to 0.0291. With `O=C(Nc1ccccc1)N1CCN(c2nc(-c3ccccc3)ns2)CC1` the figure was 0.543; with `CC(C)C[C@H](C(=O)O)c1cc(-c2ccc(C(F)(F)F)cc2)cc(-c2ccc(C(F)(F)F)cc2)c1`, 10.7. Take `COc1ccccc1CN[C@H]1CCCN[C@H]1c1ccccc1`: the total cell number is -1.93. `CCCCCCCCCCCCCCCCn1cc[n+](Cc2ccccc2)c1C`: the total cell number was -16.7. With `CCCCCN(CCCOC)C(=O)C(CCC(=O)O)NC(=O)c1ccc(Cl)c(Cl)c1` (stereo not given) [Loxiglumide], the total cell number was -0.322. With `CC[C@@H]1C(=O)N(C)c2cnc(Nc3ccc(C(=O)N[C@H]4CC[C@H](N5CCN(CC6CC6)CC5)CC4)cc3OC)nc2N1C(C)C` [Volasertib (BI 6727)], the total cell number is -14.6. On to `COc1cc(OC2CCN(C)CC2)ccc1Nc1ncc2c(n1)n(C1CCCC1)c(=O)n2C`, for which the total cell number was -7.07.

With `CC[C@@H]1C(=O)N(C)c2cnc(Nc3ccc(C(=O)NC4CCN(C)CC4)cc3OC)nc2N1C1CCCC1`, the total cell number is -26.1. For `CN1C2=CC(=O)/C(=N\NC(N)=O)C=C2CC1S(=O)(=O)O` (stereo not given) [Carbazochrome sodium sulfonate (AC-17)], the total cell number is -0.411. Take `CC1=C(C(=O)OC(C)C)C(c2cccc([N+](=O)[O-])c2)C(C(=O)OC2CN(C(c3ccccc3)c3ccccc3)C2)=C(N)N1` (stereo not given) [Azelnidipine]: the total cell number was -12.3. Take `CNCc1cc(-c2ccccc2F)n(S(=O)(=O)c2cccnc2)c1`: the total cell number was -1.01.

Molecule `CNC(=O)c1cc(Oc2ccc(NC(=O)Nc3ccc(Cl)c(C(F)(F)F)c3)c(F)c2)ccn1` [Regorafenib (BAY 73-4506)] yielded a total cell number of 0.684. As for `Cn1c(=O)c(-c2c(Cl)cccc2Cl)cc2cnc(Nc3ccc(N4CCOCC4)cc3)nc21`, the total cell number is -9.85. `COc1cc(N2CCC(N3CCN(C)CC3)CC2)ccc1Nc1ncc(Cl)c(Nc2ccccc2S(=O)(=O)C(C)C)n1`: the total cell number was -27.1. As to `C=CC(=O)Nc1cccc(Nc2nc(Nc3ccc(Oc4ccnc(C(=O)NC)c4)cc3)ncc2F)c1`, the total cell number was -15. For `Cc1cnc(Nc2ccc(N3CCN(C)CC3)cc2)nc1Nc1cccc(S(=O)(=O)NC(C)(C)C)c1`, the total cell number is -12.1. `C=CC(=O)Nc1cccc(Nc2nc(Nc3ccc(N4CCN(C(C)=O)CC4)cc3OC)ncc2C(F)(F)F)c1`: the total cell number was -15.5. For the molecule `C=CCn1c(=O)c2cnc(Nc3ccc(N4CCN(C)CC4)cc3)nc2n1-c1cccc(C(C)(C)O)n1`, the total cell number was -14.6. As to `C=CC(=O)Nc1cccc(Oc2nc(Nc3ccc(N4CCN(C)CC4)cc3OC)ncc2Cl)c1`, the total cell number was -24.9. With `C=CC(=O)Nc1cccc(Sc2nc(Nc3ccc(N4CCN(C)CC4)cc3)ncc2Cl)c1` the figure was -26.9; with `CCC(=O)Nc1cccc(Oc2nc(Nc3ccc(N4CCN(C)CC4)cc3OC)ncc2Cl)c1`, -15.2; with `C=CC(=O)Nc1cccc(Oc2nc(Nc3ccc(N4CCN(C)CC4)cc3)ncc2Cl)c1`, -26.9. In the case of `CNC(=O)c1ccccc1Nc1nc(Nc2ccc(N3CCOCC3)cc2OC)ncc1Cl`, the total cell number was -12.2. On to `Cc1cc(Nc2ncc(Cl)c(Nc3ccccc3S(=O)(=O)C(C)C)n2)c(OC(C)C)cc1C1CCNCC1`, for which the total cell number was -16.3.
